The panel holds about 79,000 compounds, 15% with a hit somewhere; the sample as a whole holds those more often. Cut-off read from the data, not from the text of the source: active = growth inhibition above about 70%; inactive = the rest.
Key:
[1] = NCI Yeast Anticancer Drug Screen. Data for the rad50 strain (AID 155);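 note: 0% = growth of vehicle-only cultures of the same strain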; settings: S. cerevisiae rad50 strain growth inhibition; at 50.0 µM; stronger effect = higher value
Outline: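 Relative growth inhibition (compound vs vehicle) was measured in yeast with a defined repair-gene alteration.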

[2] = NCI Yeast Anticancer Drug Screen. Data for the mec2-1 strain (AID 157); settings: S. cerevisiae mec2-1 strain, at 50.0 µM, stronger effect = higher value
Outline: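 Test agents were screened against the mec2-1 yeast strain, with defined DNA repair or cell cycle alteration. Growth was scored as inhibition against vehicle-only controls.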

[3] = NCI Yeast Anticancer Drug Screen. Data for the sgs1 mgt1 strain (AID 161);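 note: 0% = growth of cultures given vehicle only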; settings: S. cerevisiae sgs1 mgt1 strain, at 50.0 µM, stronger effect = higher value
Outline: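 Test agents were incubated with a DNA-repair-mutant yeast strain. Growth was then read and compared against vehicle-treated controls.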

[4] = NCI Yeast Anticancer Drug Screen. Data for the cln2 rad14 strain (AID 165);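 note: 0% = growth equal to vehicle treated cultures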; settings: S. cerevisiae cln2 rad14 strain, at 50.0 µM, stronger effect = higher value
Outline: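 Growth of compound-exposed yeast (cln2 rad14 genotype) measured and expressed as inhibition relative to vehicle.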

[5] = NCI Yeast Anticancer Drug Screen. Data for the bub3 strain (AID 167); settings: S. cerevisiae bub3 mutant strain, at 50.0 µM, stronger effect = higher value
Outline: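 Screening used yeast with an engineered genetic alteration affecting cell cycle control. Compound-exposed cultures were compared with vehicle cultures, and reduced growth was taken as inhibition.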

[6] = NCI Yeast Anticancer Drug Screen. Data for the mlh1 rad18 strain (AID 175); settings: S. cerevisiae mlh1 rad18 strain growth inhibition; at 50.0 µM; stronger effect = higher value
Outline: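 In this whole-cell yeast screen, a strain with altered DNA damage repair is challenged with compound, and its growth is measured against matched vehicle-treated controls.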

Measured: growth inhibition

CCOC(=O)c1c(Br)c(-c2ccc([N+](=O)[O-])cc2)c(Br)n1C
inactive: [1] 11.4% | [2] -7.4% | [3] -0.15% | [4] -0.15% | [5] -2.1% | [6] -5.2%

NC(N)=N/N=C(\c1ccc(Cl)cc1)C1CC1
inactive: [1] 2.7% | [2] -5.05% | [3] -11.9% | [4] -13.2% | [5] -65.3% | [6] 10%

CC1=CC2=C(C(N)=O)C(=O)OC2(C)C(c2ccccc2)C1 (configuration not stated)
inactive: [1] -19.9% | [2] -6.75% | [3] 4.65% | [4] 7% | [5] 1.85% | [6] 5.7%

CCOC(=O)C1=NN(c2ccccc2)C(=O)/C1=C\n1c(=S)sc2ccccc21
inactive: [1] -7.25% | [2] -24.4% | [3] -6.5% | [4] -16.1% | [5] -11.8% | [6] -2.4%

Cc1cc(Cl)c(Cl)cc1N
inactive: [1] -11.6% | [2] -7.2% | [3] 5.6% | [4] -9.65% | [5] 12.1% | [6] 12.4%

CN(Cc1cnc2nc(N)nc(N)c2n1)c1ccc(C(=O)NC(CCC(=O)OCc2cc3c(cc2Cl)OCO3)C(=O)OCc2cc3c(cc2Cl)OCO3)cc1 (configuration not stated)
inactive: [1] 16.9% | [2] 58.3% | [3] 42% | [4] 44.6% | [5] -8.6% | [6] 46.2%

CC1(C)CC(=O)C(C)(CCc2ccccc2)C(=O)C1
inactive: [1] -2.8% | [2] 8.9% | [3] 13.7% | [4] -44.6% | [5] -11.4% | [6] -6.65%

CC(=O)OCC(C)Cc1ccc(C(C)(C)C)cc1 (configuration not stated)
inactive: [1] 3% | [2] 0.3% | [3] 0.7% | [4] -4% | [5] 9.6% | [6] -2.4%

CCOC(CN=C=S)OCC
inactive: [1] 4.25% | [2] -3.95% | [3] 16.6% | [4] 9.05% | [5] -3.35% | [6] 4.65%

CCCc1nnnn1C12CC3CC(CC(C3)C1)C2
inactive: [1] 30.6% | [2] 18.8% | [3] 2.15% | [4] 2.2% | [5] 18.3% | [6] 28.1%

Cc1cc2c(=O)cc(-c3ccc(C(=O)O)cc3)oc2c(C(N)=O)c1C
inactive: [1] 4.15% | [2] 14.9% | [3] 23.6% | [4] 23.4% | [5] 11.2% | [6] 12.9%

COc1cc(C2SCC(=O)N2NC(=O)c2ccc(NC(C)=O)cc2)cc(OC)c1OC (configuration not stated)
inactive: [1] -11.8% | [2] -3.95% | [3] -5.2% | [4] 6.15% | [5] -12.4% | [6] -12.2%

c1ccc2c(CN3CCN(Cc4c[nH]c5ccccc45)CC3)c[nH]c2c1
inactive: [1] 17.1% | [2] -8.75% | [3] -14.5% | [4] -13.8% | [5] -2.8% | [6] -21.9%

COc1cc(Nc2nc3ccccc3nc2C(=O)O)cc(OC)c1OC
inactive: [1] -26.2% | [2] -9.45% | [3] -16.1% | [4] 2.5% | [5] 16.9% | [6] -45.4%

O=C1OC(c2cccc(Cl)c2)=N/C1=C\c1cccc([N+](=O)[O-])c1
inactive: [1] 15.5% | [2] 12.3% | [3] 24.6% | [4] 18.9% | [5] 17.6% | [6] 2%

CC(C)(C)c1cc(CCC(=O)Nc2ccc(Cl)cc2)[nH]c(=S)n1
inactive: [1] 1.85% | [2] -16.1% | [3] 0.4% | [4] -8.85% | [5] -5.85% | [6] -14.8%

Nc1ccnc(Cl)n1
inactive: [1] -2.45% | [2] -6.05% | [3] -13.2% | [4] 0.4% | [5] 0.4% | [6] -0.95%

Cc1cc(Cl)ccc1NC(=O)/C(Cc1nc2ccc(C(=O)c3ccccc3)cc2[nH]c1=O)=N/NC(=O)c1ccncc1
inactive: [1] 21.9% | [2] 17.1% | [3] 1.45% | [4] -33.7% | [5] 4.7% | [6] 16.1%

CCOC(=O)/C(N=O)=C(/C)O
inactive: [1] 13.8% | [2] 5.9% | [3] 4.8% | [4] -7.95% | [5] 11.4% | [6] 11.3%

C=C(C)CCCC(C)C(O)C=O (configuration not stated)
inactive: [1] -8.85% | [2] 1.15% | [3] 1.55% | [4] 1.75% | [5] -5.35% | [6] -12.7%

O=C1c2ccccc2C(=O)N1Cc1ccccc1
inactive: [1] 3.55% | [2] -16.9% | [3] 6.6% | [4] 27.4% | [5] 0.45% | [6] 6.7%

COc1ccccc1NC(=O)CC(=O)N/N=C/c1ccc(N(CCC#N)S(=O)(=O)c2ccccc2)cc1
inactive: [1] -48.4% | [2] 0.8% | [3] -20.6% | [4] 10.4% | [5] -15.8% | [6] -14.5%

C/C=C(\Cl)C(OC(C)=O)OC(C)=O
inactive: [1] -1.45% | [2] -0.2% | [3] -6.15% | [4] -6.8% | [5] 18.4% | [6] 2.55%

C=C1CC(Cn2cc(C)c(=O)[nH]c2=O)(c2ccc(-c3ccccc3)cc2)OC1=O (configuration not stated)
inactive: [1] 8.9% | [2] -5.35% | [3] 38.6% | [4] 37.7% | [5] 29.5% | [6] 47.1%

Cc1c(C(=O)Nc2ccccc2)nnn1-c1ccnc2cc(C(F)(F)F)ccc12
inactive: [1] -13.8% | [2] -6.75% | [3] -8.85% | [4] -4.05% | [5] -5.6% | [6] 2%

NC(=O)NC(=S)NC(=O)c1ccccc1
inactive: [1] -2.95% | [2] 0.95% | [3] -2.95% | [4] -33.5% | [5] -28.8% | [6] -7%

CCCCCCC1NC(=S)N(c2ccccc2)C1=O (configuration not stated)
inactive: [1] -12.1% | [2] 0.5% | [3] 48.5% | [4] -5% | [5] 21.2% | [6] -6.2%

N#CC(C(=O)CCCC(=O)Nc1ccc(Cl)cc1Cl)c1ccccc1 (configuration not stated)
inactive: [1] -39% | [2] -13.6% | [3] -6.95% | [4] 13.2% | [5] -16% | [6] -28.1%

Brc1ccc(C=C2c3ccccc3-c3ccccc32)cc1
inactive: [1] -11.1% | [2] -8% | [3] -16.4% | [4] 6.85% | [5] 7.65% | [6] 1.95%

CC[N+](CC)(CC)C[Si](C)(C)C
inactive: [1] 5.05% | [2] 5.7% | [3] 12.1% | [4] 2.4% | [5] 12% | [6] -6%

COc1ccc(C23C(=O)c4ccccc4N2O[C@H]2C(=O)N(c4ccccc4)C(=O)[C@H]23)cc1 (some centres not stated)
inactive: [1] -22.2% | [2] 20.1% | [3] -36.5% | [4] 7.9% | [5] -30.6% | [6] -21.1%

COC(=O)C1c2ccccc2CC(=O)N1N (configuration not stated)
inactive: [1] -2.7% | [2] -8.5% | [3] -20.6% | [4] 8.25% | [5] 7.05% | [6] 9.15%

CC(=O)Oc1cccc2c1C(=O)c1ccccc1C2=O
inactive: [1] 30% | [2] 5.3% | [3] 22.4% | [4] -4.2% | [5] 11.3% | [6] -10%

O=C(O)CCc1nc2c(n1Cc1ccccc1)C(=O)c1ccccc1C2=O
inactive: [1] 28.4% | [2] 21.3% | [3] 43.3% | [4] 44.7% | [5] 41.1% | [6] 13%

CC#CC(O)(C(=O)OC1CCC2CCC1N2C)C1CCCC1 (configuration not stated)
inactive: [1] -25.5% | [2] -8.9% | [3] -23.3% | [4] 6.2% | [5] -3.4% | [6] -4.65%

CC(C)CCCC(C)C1CCC2C3CC=C4C(C)(C)C(OC(=O)c5ccccc5)CCC4(C)C3CCC12C (configuration not stated)
inactive: [1] 13.9% | [2] -6.6% | [3] -4.35% | [4] -4.35% | [5] 5.85% | [6] -1.3%

CCc1cc2c(oc3c4ccccc4ccc23)c(=O)[nH]1
inactive: [1] -8.95% | [2] -12.6% | [3] -15.7% | [4] -14.3% | [5] -25.4% | [6] -7.55%
